# Assay results reported in PubChem BioAssay (NCI).
# About 83,000 compounds went through this panel and 20% of them were active in at least one assay; those are over-represented in the sample as a whole.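 Step 1: grow cells in 96-well plates. Step 2: add test compound at a single concentration. Step 3: incubate 48 h. Step 4: record percent growth.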 Values without a mark were called inactive. Active and inactive are the calls of the source. The calls were made as follows: active = growth percent below 10; inactive = the rest.
# What was measured:
# Test in all cases: NCI-60 one-dose screen, 48 h (100 = growth as untreated, 0 = no growth, -100 = all killed)
# Details in all cases: 10 µM unless noted
# NCI-H23 lung = system: NCI-H23 lung
# NCI-H226 lung = system: NCI-H226 lung
# NCI-H322M lung = system: NCI-H322M lung
# HOP-62 NSCLC = system: HOP-62 NSCLC
# NCI-H460 lung = system: NCI-H460 lung
# HOP-92 NSCLC = system: HOP-92 NSCLC
# NCI-H522 lung = system: NCI-H522 lung
# A549/ATCC NSCLC = system: A549/ATCC NSCLC
# 786-0 renal = system: 786-0 renal
# COLO 205 colon = system: COLO 205 colon
Compound,growth (NCI-H23 lung),growth (NCI-H226 lung),growth (NCI-H322M lung),growth (HOP-62 NSCLC),growth (NCI-H460 lung),growth (HOP-92 NSCLC),growth (NCI-H522 lung),growth (A549/ATCC NSCLC),growth (786-0 renal),growth (COLO 205 colon)
C[C@H]1[C@@H](CC(=O)N[C@@H](Cc2coc3ccccc23)B(O)O)O[C@@H]2OC3(C)CC[C@H]4[C@H](C)CC[C@@H]1[C@@]24O3,18.6%,-15.5% (active),74.9%,6.31% (active),17%,23.2%,-50% (active),31.6%,17.1%,23%
O=C1CCC(N2C(=O)c3cccc(NCCCCCC(=O)N4CCN(c5ccc6nc7c(nc6c5C(F)(F)F)C(=O)c5ncccc5C7=O)CC4)c3C2=O)C(=O)N1 (stereo not given),-49% (active),-51.3% (active),-73.8% (active),-74.2% (active),-48.3% (active),-40.2% (active),-62% (active),-64.3% (active),-56.5% (active),-75.9% (active)
COc1ccc(N=Nc2c(N)nn3c(-c4ccc5c(c4)C=S=C5)ccnc23)cc1,27%,22.8%,49.1%,42.5%,35.3%,4.83% (active),-12.6% (active),43%,55.7%,54.8%
COc1c2c(cc3c1C(CCc1ccccc1)N(C)CC3)OCO2 (stereo not given),5.64% (active),-1.8% (active),28.7%,36.6%,1.55% (active),1.44% (active),11.4%,21.4%,12.6%,-56.5% (active)
Cc1cccc(NCC(=O)N2CCN(c3ncnc4c3cnn4-c3ccccc3)CC2)c1,58.4%,54.5%,69.3%,67.4%,65%,50.6%,-6.93% (active),65.3%,80.8%,97.4%
O=C(Nc1nc2ccccc2s1)Nc1ccccc1Cl,70.5%,31.5%,94.3%,12.2%,66.9%,74.3%,64.1%,74.5%,41%,97.5%
CCCCNc1ccc2c3c(cccc13)C(=O)N(NCC(O)COc1ccc3c(C)cc(=O)oc3c1)C2=O (stereo not given),87.4%,87.5%,91%,97%,92.6%,78.2%,83.2%,87%,101%,92.2%
Cc1ccc(-c2cc(-c3ccccc3)[nH]c(=O)c2C#N)cc1,96.4%,86.8%,91.2%,85.3%,90.8%,45.7%,74.9%,77.3%,88.4%,124%
COc1ccc(N=Nc2c(N)nn3c(-c4cc5ccccc5oc4=O)ccnc23)cc1,36.6%,3.29% (active),63.4%,14.7%,17.2%,34.3%,72.7%,59.4%,15.6%,63.9%
C=CC(=O)N1CCN(c2ccc3nc4c(nc3c2C(F)(F)F)C(=O)c2ncccc2C4=O)CC1,-61.5% (active),63.8%,10.2%,39.9%,-34.3% (active),-3.31% (active),-8.31% (active),2.38% (active),22%,-22.8% (active)
COc1cc(CNC(=O)C[C@H](C)CCC=C(C)C)ccc1OCc1cn(-c2ccccc2Cl)nn1,64.5%,59.7%,91.3%,79.3%,78.4%,79.4%,51.4%,64.1%,87.7%,71.7%
CCCCNC(=S)Nc1ccc(OCc2nc3ccc(Cl)cc3[nH]2)cc1,29.3%,58.4%,57%,49.5%,15.6%,-0.247% (active),-57.5% (active),52.7%,31.3%,24.9%
COc1ccc2[nH]c(=O)c(CSc3ccccc3Nc3nccc(-c4ccc(C(F)(F)F)cc4)n3)cc2c1,30.7%,18.7%,67.4%,53.6%,17.4%,26.7%,0.553% (active),18.5%,-4.97% (active),27.8%
O=C(NN1C(=O)/C(=C/C=C/c2ccc([N+](=O)[O-])o2)SC1=S)c1ccncc1,-88.8% (active),-52.7% (active),-16.3% (active),-97.5% (active),-53.6% (active),-85.1% (active),-83.8% (active),-34.7% (active),-79.9% (active),-96.9% (active)
O=c1ccc(Cn2c(C(F)(F)F)cc3c(Cl)ncnc32)c[nH]1,17.7%,116%,67.2%,94.7%,32.5%,78.6%,-77.1% (active),105%,102%,62.6%
O=C1Nc2cc(-c3ccc(NS(=O)(=O)c4ccc(-c5ccccc5)cc4)cc3)ccc2/C1=C/c1ccc[nH]1,4.1% (active),66.5%,47.3%,75.9%,3.38% (active),16.1%,-11.8% (active),10.5%,58.4%,0.446% (active)
COC(=O)c1cc(C(=O)C(F)(F)F)n2c3ccccc3c3ccccc3c12,83.6%,52.6%,90.8%,41.1%,62.1%,59.2%,96%,92.8%,24.2%,79.7%
CN1CCN(CCS(=O)(=O)Nc2cc(-c3ccc4ncnc(Nc5ccc(F)c(Cl)c5)c4c3)cnc2Cl)CC1,13%,48.9%,-15.5% (active),39.9%,54.7%,-10.2% (active),10.1%,55.6%,19.4%,-31.9% (active)
Cn1cc(-c2cc(N)n3nc(-c4c[nH]c5ccc(Cl)cc45)cc3n2)c2cc(Br)cnc21,-58.6% (active),-12.5% (active),32.3%,-22.4% (active),-58% (active),-76.8% (active),-71% (active),-64.9% (active),-93.7% (active),-91.6% (active)
Cc1oc(-c2ccccc2)nc1CN[C@@H]1C[C@@H]2C[C@H]([C@H]1C)C2(C)C,-30% (active),-29.8% (active),57.9%,75%,4.28% (active),-11.4% (active),30.8%,50.9%,21.8%,-69.3% (active)
Nc1nnc(CS(=O)(=O)c2ccccc2)s1,107%,121%,94.6%,102%,114%,86.5%,80.8%,102%,108%,117%
CN(C)CCOc1ccc(C(=O)C2[C@H](c3ccc(Cl)cc3)[C@@H](c3ccccc3)NC23C(=O)Nc2ccc(Cl)cc23)cc1 (stereo not given in full),-93.2% (active),-82.3% (active),-91.1% (active),-82.6% (active),-87.4% (active),-89.9% (active),-91.7% (active),-77.9% (active),-94% (active),-76.9% (active)
C[C@@H]1[C@H]2C[C@@H](C[C@H]1NCc1nc3ccccc3n1C1CCCCCC1)C2(C)C,33%,57.2%,95.4%,88.3%,56.3%,28.9%,22.9%,71.8%,63.4%,58.7%
COc1cc(C2CC(c3cc(OC)c(OC)c(OC)c3)=Nc3c(N)nc(N)nc3N2)ccc1Oc1nc(Nc2ccc(F)cc2)nc(N(C)C)n1 (stereo not given),89.8%,106%,94.4%,99.9%,42.8%,38.1%,56.8%,52.9%,36.6%,73.9%
